Measurements taken from PubChem BioAssay (NCI).
About 83,000 compounds went through this panel and 20% of them were active in at least one assay; those are over-represented in the sample as a whole.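 The test compound was applied at a single concentration to cells in 96-well plates for 48 hours, and percent growth was recorded.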 Values without a mark were called inactive. Active and inactive are the calls of the source. How the source made its calls: active means growth percent below 10; inactive means the rest.

What was measured:
Test in all cases: NCI-60 one-dose screen, 48 h (100 = growth as untreated, 0 = no growth, -100 = all killed)
Settings in all cases: 10 µM unless noted
[1] = system: DU-145 prostate
[2] = system: K-562 leukemia
[3] = system: MALME-3M melanoma
[4] = system: MDA-MB-231 breast
[5] = system: RXF 393 renal
[6] = system: SF-268 CNS
[7] = system: SF-295 CNS
[8] = system: SF-539 CNS
[9] = system: UACC-257 melanoma
[10] = system: M14 melanoma
[11] = system: HCT-15 colon
[12] = system: HT29 colon
[13] = system: SNB-75 CNS
[14] = system: SNB-19 CNS
[15] = system: U251 CNS
[16] = system: PC-3 prostate
[17] = system: SK-MEL-5 melanoma
[18] = system: UACC-62 melanoma
[19] = system: SK-MEL-28 melanoma
[20] = system: LOX IMVI melanoma

Compound	growth [1]	growth [2]	growth [3]	growth [4]	growth [5]	growth [6]	growth [7]	growth [8]	growth [9]	growth [10]	growth [11]	growth [12]	growth [13]	growth [14]	growth [15]	growth [16]	growth [17]	growth [18]	growth [19]	growth [20]
Cc1nc2ccccc2c(/C=C/c2ccc(C(F)(F)F)cc2)c1C(=O)/C=C/c1ccccc1	-43.6% (active)	4.16% (active)	-65.2% (active)	-39.9% (active)	-82.9% (active)	33.4%	-45.3% (active)	-83.6% (active)	-25.5% (active)	-25.9% (active)	-49.4% (active)	-29.2% (active)	31.3%	-66.5% (active)	-84.1% (active)	12%	-79% (active)	-39.8% (active)	-52.2% (active)	–
Cc1ncc(C(=O)Nc2ccc(CN3CCN(C)CC3)c(C(F)(F)F)c2)cc1C#Cc1cnc(N)c2cnccc12	13.5%	25.1%	-26.1% (active)	-63.4% (active)	-34.3% (active)	14.6%	23.6%	-76.2% (active)	-16.8% (active)	-78.5% (active)	6.59% (active)	-43.1% (active)	-90.6% (active)	23.1%	-20.7% (active)	41.7%	-20.8% (active)	–	-0.469% (active)	-90.1% (active)
O=C1NC(=Nc2ccc(O)cc2)S/C1=C\c1cccs1	44.6%	14.7%	68.8%	57.9%	41.2%	50%	34.8%	16.7%	70.5%	34.8%	20.9%	89.7%	-12.7% (active)	32.4%	25.2%	-1.89% (active)	47.8%	46.1%	75.6%	–
O[C@@H](c1cc(C(F)(F)F)nc2c(C(F)(F)F)cccc12)[C@H]1CCCCN1	65.8%	15.8%	99%	14.5%	55.2%	54.7%	95.7%	85.6%	65.5%	71.6%	77.5%	53.8%	36.6%	54.8%	47.7%	49.4%	82%	–	98.3%	29.4%
N#Cc1nc2c(S(=O)(=O)c3ccccc3)c(N)n(Cc3cccnc3)c2nc1C#N	90.6%	51.6%	78.1%	84.7%	59.7%	52.2%	92.7%	58.7%	80.3%	142%	101%	104%	57.4%	75.9%	75.5%	67%	93.6%	85.6%	89.3%	–
COc1ccc(C(c2cc(OC)c(OC)c(OC)c2)N2CCN(Cc3ccccc3)CC2)cc1 (centres undefined)	102%	26.4%	74.8%	71%	72.3%	86.4%	68.7%	81.2%	84.2%	52.8%	47.6%	28.3%	92.4%	70%	62.8%	59.3%	52.6%	49.4%	78.3%	–
O=C(O)c1cn(C2CC2)c2cc(N3CCN(C(=O)N/N=C/c4ccccc4)CC3)c(F)cc2c1=O	104%	89.1%	92.9%	120%	104%	96.8%	106%	110%	89.3%	108%	98.4%	96.9%	98.9%	94.7%	101%	96%	94.9%	–	108%	80.7%
C/C(C=O)=C\c1ccc2c(c1)OCO2	108%	113%	127%	121%	98.3%	110%	104%	106%	109%	121%	108%	110%	102%	111%	107%	104%	105%	–	124%	96.7%
CC(C(=O)O)n1c(O)c(C=Nc2cccnc2)sc1=S (centres undefined)	97%	89%	98.8%	86.3%	88.7%	87.7%	101%	98.1%	103%	95.3%	98.4%	111%	80.3%	91.4%	86.3%	88%	95.5%	88.8%	113%	–
COc1ccc(/C(C)=C(\c2ccc(OCCN3CCCCCC3)cc2)c2ccc(OC(=O)c3ccccc3)cc2)cc1	71.8%	1.82% (active)	22.7%	52.6%	16.4%	44.4%	20.6%	45.2%	-15.5% (active)	-39% (active)	12.1%	-3.62% (active)	83.3%	62.8%	31.7%	39.6%	42.8%	–	54.9%	-51% (active)
CC1COCC(C)N1C1=C(Cl)C(=O)c2ccccc2C1=O (centres undefined)	97.9%	0.947% (active)	75.3%	67.4%	61.3%	90.8%	102%	104%	37.1%	80.6%	36.6%	89.7%	120%	96.4%	45.6%	47.2%	66.5%	–	87%	7.84% (active)
COc1ccc(Cc2nnc(Nc3nc4ccccc4s3)s2)cc1	109%	64.8%	100%	98%	97.8%	103%	92.9%	93.9%	99.9%	102%	92.4%	110%	92.2%	94.2%	98.2%	108%	96.5%	–	92.3%	96.4%
N#Cc1c(-c2ccccc2)cc(-c2ccccc2)n(CCCC(=O)NO)c1=O	26.1%	7.36% (active)	11.1%	35.1%	-1.83% (active)	37.3%	13.8%	20.6%	37.6%	18.6%	19.1%	20.9%	-23.6% (active)	43.5%	26.8%	35.5%	-13.6% (active)	–	33.4%	8.85% (active)
COC1=CC(c2ccc[nH]2)=N/C1=C\c1[nH]c(C)c(CC(=O)OCc2ccccc2)c1C	20.8%	2.58% (active)	-67.9% (active)	-13.6% (active)	-26.7% (active)	9.87% (active)	-50.1% (active)	-4.33% (active)	-25% (active)	-55.9% (active)	-11% (active)	4.42% (active)	-7.14% (active)	23.5%	-21% (active)	2.94% (active)	-91.5% (active)	-31.7% (active)	-18.2% (active)	–
Cc1nc2sc(C(=O)Nc3cccc(Cl)c3)c(N)c2cc1C(O)c1ccccc1 (centres undefined)	19.7%	6.94% (active)	49.7%	22.3%	27.7%	42.3%	28.8%	-3.45% (active)	35%	15%	14.2%	14.9%	46.9%	33.4%	10.2%	28.1%	11%	31.5%	56%	–
CC1(C)CC2=C3C=C[C@@H]4[C@@]5(C)CC[C@H](O)C(C)(C)[C@@H]5CC[C@@]4(C)[C@]3(C)CC[C@@]2(C(=O)O)CC1=O	84.1%	57.5%	15.9%	40.4%	21.8%	35.4%	47.3%	60%	20.9%	30.3%	28%	35.7%	16.8%	68.9%	32.3%	45%	25.3%	–	30.9%	46.9%
